Calls of active or inactive are those of the source.
What was measured:
[1] = molecular target: Albumin (Bos taurus) (UniProt P02769); assay: bovine serum albumin binders on microarray, profiling panel, artefact control for SMM control protein annotation, biochemical, small-molecule microarray, Alexa647 label, 635/667 nm fluorescence (AID 1118); conditions: BSA-A647 binding, fluorescence 635 nm, higher = more signal;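 further: score merges 667 nm emission intensity and signal-to-noise per printed compound spot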
[2] = small-molecule microarray binders of probe aXIP, primary screen, biochemical, NeuroSMM set, 635/667 nm fluorescence (AID 1119); conditions: higher = more signal, called active from +8 up or from −8 down;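 further: probe is the protein aXip251-270 applied at 1 µg/mL to compound-printed slides; binding of probe to printed compounds measured as 667 nm fluorescence plus signal to noise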
[3] = small-molecule binders of probe aNOTCH3, primary screen, biochemical, small-molecule microarray, 635/667 nm fluorescence (AID 1120); conditions: higher = more signal;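 further: probe is a biotin-tagged antibody raised against NOTCH3 rather than NOTCH3 protein; score merges spot fluorescence near 667 nm with spot signal to noise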
[4] = small-molecule binders of probe aNOTCH2, primary screen, biochemical, small-molecule microarray, 635/667 nm fluorescence (AID 1121); conditions: higher = more signal;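 further: score merges feature fluorescence read at 667 nm with its signal to noise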
[5] = molecular target: Carbonic anhydrase 2 (Homo sapiens) (UniProt P00918); assay: CAII small-molecule binders, profiling panel, biochemical, small-molecule microarray, Alexa647-labelled CAII (AID 1122); conditions: CAII-A647 binding fluorescence, higher = more signal
[6] = COS7 lysate on small-molecule microarray, probe aHis, 635 nm (AID 1123); conditions: COS7 cell lysate, fluorescence, higher = more signal;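 further: z-score combines 667nm fluorescence intensity with signal-to-noise per printed compound spot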
[7] = compound binding in COS7 lysate, probe aLAP1, primary screen, cell lysate, small-molecule microarray (AID 1124); conditions: probe aLAP1, fluorescence, higher = more signal;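 further: lysate comes from COS7 cells expressing LAP1 and is applied at 0.3 µg/mL; score merges spot fluorescence near 667 nm with signal-to-noise over triplicate slides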
[8] = tested on: Sam68 (KHDRBS1); assay: Sam68 small-molecule binders, primary screen, biochemical, small-molecule microarray, 635 nm fluorescence (AID 1125); conditions: small-molecule microarray binding, higher = more signal;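 further: score merges 667 nm channel intensity with signal to noise over triplicate slides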
[9] = tested on: Chordin-like protein 2 (CHRDL2); assay: CHRDL2 small-molecule binders, primary screen, biochemical, small-molecule microarray, 635 nm fluorescence (AID 1126); conditions: small-molecule microarray binding, fluorescence 635 nm; higher = more signal;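 further: printed compound slides probed with Chrdl2 protein at 4 µg/mL for 1 h at 4 C; score merges 667 nm emission intensity with signal to noise over three replicate slides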
[10] = molecular target: Concanavalin-A (Canavalia ensiformis) (UniProt P02866); assay: ConA small-molecule binders, primary screen, artefact control for SMM control protein annotation, biochemical, small-molecule microarray, Alexa647 label, 635 nm (AID 1127); conditions: ConA-A647 binding fluorescence, higher = more signal;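 further: z combines 667 nm emission intensity with signal-to-noise across three replicate slides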
[11] = anti-His antibody binders, primary screen, artefact control for SMM control protein annotation, biochemical, small-molecule microarray, 635 nm fluorescence (AID 1128); conditions: anti-His Alexa647 antibody binding, higher = more signal;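 further: score merges feature fluorescence with signal-to-noise for each printed compound spot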
[12] = tested on: Human papillomavirus type 1a E7 protein (residues 1-88); assay: HPV1a E7 small-molecule binders, primary screen, biochemical, small-molecule microarray, residues 1-88, 635 nm (AID 1129); conditions: small-molecule microarray binding, fluorescence 635 nm; higher = more signal
[13] = molecular target: Focal adhesion kinase 1 (Homo sapiens) (UniProt Q05397); assay: small-molecule microarray binders of FAK, primary screen, biochemical, 635/667 nm fluorescence, BSA, DTT (AID 1130); conditions: PTK2 binding, 635 nm fluorescence, higher = more signal;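 further: composite of spot emission at 667 nm and signal to noise over triplicate slides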
[14] = tested on: Fibrinogen (Alexa647-labelled); assay: fibrinogen binders on compound microarrays, profiling panel, artefact control for SMM control-protein annotation, biochemical, small-molecule microarray, 635/667 nm fluorescence (AID 1131); conditions: fibrinogen-A647 binding fluorescence, higher = more signal;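 further: z-score merges 667 nm fluorescence with per-spot signal-to-noise over triplicate slides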
[15] = molecular target: Follistatin (Homo sapiens) (UniProt P19883); assay: follistatin binders on small-molecule microarrays, primary screen, biochemical, small-molecule microarray, 635/667 nm fluorescence (AID 1132); conditions: FST binding, 635 nm fluorescence, higher = more signal
[16] = molecular target: Fibroblast growth factor 2 (Homo sapiens) (UniProt P09038); assay: FGF2 binders on small-molecule microarrays, primary screen, biochemical, small-molecule microarray, 635/667 nm fluorescence (AID 1133); conditions: small-molecule microarray binding, FGF2, fluorescence 635/667; higher = more signal
[17] = mitochondrial membrane potential change in A549 cells, profiling panel, cell-based, JC-1 fluorescence, basal, 24 h, 100 nL (AID 1138); conditions: higher = more signal;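 further: A549 lung adenocarcinoma cells under basal conditions with no added stimulus; test concentration not given here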
[18] = tested on: Lefty1; assay: Lefty1 binders on small-molecule microarrays, primary screen, biochemical, small-molecule microarray, 635/667 nm fluorescence (AID 1139); conditions: small-molecule microarray binding, fluorescence 635/667; higher = more signal
[19] = tested on: wheat germ agglutinin (Triticum aestivum), Alexa647-labelled; assay: wheat germ agglutinin binders on compound microarrays, profiling panel, artefact control for SMM control-protein annotation, biochemical, small-molecule microarray, 635/667 nm fluorescence (AID 1140); conditions: WGA-A647 binding, 635 nm fluorescence, higher = more signal;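 further: score merges 667 nm feature emission with signal to noise over triplicate slides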
[20] = molecular target: Luciferin 4-monooxygenase (Photinus pyralis) (UniProt P08659); assay: firefly luciferase enzyme inhibitors, primary screen, biochemical, luminescence, purified enzyme, 2006 set (AID 1141); conditions: SteadyGlo luminescence, 30 min, higher = more signal, called active from +8 up or from −8 down;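 further: cell-free assay with purified firefly luciferase at 100 ng per well in PBS; test concentration not given here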
Chain of Luciferin 4-monooxygenase (Photinus pyralis) (P08659 whole entry, looked up): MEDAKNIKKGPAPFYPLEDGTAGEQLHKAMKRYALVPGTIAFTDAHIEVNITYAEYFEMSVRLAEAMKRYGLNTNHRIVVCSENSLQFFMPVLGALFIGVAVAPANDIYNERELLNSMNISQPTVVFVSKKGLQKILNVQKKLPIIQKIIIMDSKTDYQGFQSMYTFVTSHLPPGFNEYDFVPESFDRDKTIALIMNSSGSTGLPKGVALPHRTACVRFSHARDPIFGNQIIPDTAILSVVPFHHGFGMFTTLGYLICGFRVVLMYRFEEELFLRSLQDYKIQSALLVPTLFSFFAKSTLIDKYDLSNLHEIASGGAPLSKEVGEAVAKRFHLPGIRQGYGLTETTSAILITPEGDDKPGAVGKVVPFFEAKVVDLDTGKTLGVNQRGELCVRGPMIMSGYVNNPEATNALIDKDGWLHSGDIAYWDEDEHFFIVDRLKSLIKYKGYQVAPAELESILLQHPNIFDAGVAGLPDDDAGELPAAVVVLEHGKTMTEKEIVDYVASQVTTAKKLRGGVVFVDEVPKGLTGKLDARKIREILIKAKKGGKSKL

Chain of Follistatin (Homo sapiens) (P19883 whole entry, looked up): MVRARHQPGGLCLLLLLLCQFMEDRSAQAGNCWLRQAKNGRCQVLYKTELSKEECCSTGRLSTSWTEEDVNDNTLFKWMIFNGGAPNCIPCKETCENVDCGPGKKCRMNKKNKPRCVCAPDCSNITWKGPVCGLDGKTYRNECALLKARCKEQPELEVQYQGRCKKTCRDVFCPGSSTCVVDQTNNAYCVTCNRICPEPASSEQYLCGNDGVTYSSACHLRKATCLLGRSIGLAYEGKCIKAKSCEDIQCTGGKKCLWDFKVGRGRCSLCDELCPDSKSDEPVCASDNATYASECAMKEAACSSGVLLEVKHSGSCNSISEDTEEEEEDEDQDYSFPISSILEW
Chain of Albumin (Bos taurus) (P02769 whole entry, looked up): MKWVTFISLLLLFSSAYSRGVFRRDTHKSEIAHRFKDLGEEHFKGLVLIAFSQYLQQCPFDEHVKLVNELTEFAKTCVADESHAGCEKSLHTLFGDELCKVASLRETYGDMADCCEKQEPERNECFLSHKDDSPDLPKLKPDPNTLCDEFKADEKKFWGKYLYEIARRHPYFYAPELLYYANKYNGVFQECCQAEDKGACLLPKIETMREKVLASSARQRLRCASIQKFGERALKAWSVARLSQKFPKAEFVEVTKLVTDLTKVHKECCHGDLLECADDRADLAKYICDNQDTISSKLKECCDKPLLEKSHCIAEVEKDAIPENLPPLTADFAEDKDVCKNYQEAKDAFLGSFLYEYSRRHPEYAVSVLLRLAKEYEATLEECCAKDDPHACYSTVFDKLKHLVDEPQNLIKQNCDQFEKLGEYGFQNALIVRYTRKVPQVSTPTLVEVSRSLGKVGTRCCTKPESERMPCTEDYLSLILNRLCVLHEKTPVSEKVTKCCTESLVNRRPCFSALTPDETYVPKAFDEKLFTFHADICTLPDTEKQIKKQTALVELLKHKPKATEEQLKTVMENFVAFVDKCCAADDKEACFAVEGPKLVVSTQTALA
Chain of Focal adhesion kinase 1 (Homo sapiens) (Q05397 whole entry, looked up): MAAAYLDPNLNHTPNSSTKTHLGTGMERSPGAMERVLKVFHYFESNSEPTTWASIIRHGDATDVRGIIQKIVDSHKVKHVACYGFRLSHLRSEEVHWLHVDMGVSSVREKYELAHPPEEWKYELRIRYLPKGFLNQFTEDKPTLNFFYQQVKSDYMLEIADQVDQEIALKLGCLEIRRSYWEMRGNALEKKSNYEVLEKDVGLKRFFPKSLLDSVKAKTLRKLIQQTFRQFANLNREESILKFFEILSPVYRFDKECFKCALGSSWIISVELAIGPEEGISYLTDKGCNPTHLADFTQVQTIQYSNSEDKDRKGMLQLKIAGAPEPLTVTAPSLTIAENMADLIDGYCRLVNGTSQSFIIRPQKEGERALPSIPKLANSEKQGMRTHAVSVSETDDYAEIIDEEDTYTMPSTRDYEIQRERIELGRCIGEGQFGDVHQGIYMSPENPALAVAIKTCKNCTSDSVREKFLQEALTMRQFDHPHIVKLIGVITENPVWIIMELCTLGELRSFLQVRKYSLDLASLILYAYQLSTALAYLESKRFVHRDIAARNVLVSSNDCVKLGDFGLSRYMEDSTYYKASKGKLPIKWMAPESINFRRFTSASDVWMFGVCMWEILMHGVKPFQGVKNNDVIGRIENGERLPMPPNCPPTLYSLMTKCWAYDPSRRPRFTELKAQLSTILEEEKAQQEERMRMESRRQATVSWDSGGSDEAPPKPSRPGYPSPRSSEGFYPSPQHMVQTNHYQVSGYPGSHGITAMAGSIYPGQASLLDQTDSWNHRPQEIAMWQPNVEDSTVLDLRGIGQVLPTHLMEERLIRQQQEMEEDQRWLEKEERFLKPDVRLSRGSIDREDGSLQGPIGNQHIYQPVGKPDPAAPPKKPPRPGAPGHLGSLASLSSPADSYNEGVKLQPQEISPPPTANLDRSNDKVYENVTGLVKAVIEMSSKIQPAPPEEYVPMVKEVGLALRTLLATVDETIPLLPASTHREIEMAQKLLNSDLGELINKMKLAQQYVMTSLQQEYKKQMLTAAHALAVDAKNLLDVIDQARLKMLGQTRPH
Chain of Concanavalin-A (Canavalia ensiformis) (P02866 whole entry, looked up): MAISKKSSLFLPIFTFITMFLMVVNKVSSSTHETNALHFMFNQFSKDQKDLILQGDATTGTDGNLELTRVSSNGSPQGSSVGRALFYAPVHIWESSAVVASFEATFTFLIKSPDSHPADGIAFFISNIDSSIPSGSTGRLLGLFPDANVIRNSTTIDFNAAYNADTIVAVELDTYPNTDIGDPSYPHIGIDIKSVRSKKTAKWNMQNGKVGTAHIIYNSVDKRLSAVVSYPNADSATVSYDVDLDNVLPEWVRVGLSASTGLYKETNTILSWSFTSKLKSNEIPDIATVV
Chain of Fibroblast growth factor 2 (Homo sapiens) (P09038 whole entry, looked up): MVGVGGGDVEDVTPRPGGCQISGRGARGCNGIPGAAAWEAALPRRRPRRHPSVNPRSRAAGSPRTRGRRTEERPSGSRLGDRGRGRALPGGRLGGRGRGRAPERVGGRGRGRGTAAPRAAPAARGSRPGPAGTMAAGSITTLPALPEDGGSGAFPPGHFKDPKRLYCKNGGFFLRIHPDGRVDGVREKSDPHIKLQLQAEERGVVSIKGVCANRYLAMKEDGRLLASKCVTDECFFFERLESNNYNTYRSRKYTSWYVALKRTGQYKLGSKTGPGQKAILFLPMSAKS

SMILES | composite z-score [1] | composite Z-score [2] | composite z-score [3] | composite z-score [4] | composite z-score [5] | composite z-score [6] | composite z-score [7] | composite z-score [8] | composite z-score [9] | composite z-score [10] | composite z-score [11] | composite z-score [12] | composite z-score [13] | composite z-score [14] | composite z-score [15] | composite z-score [16] | z-score [17] | composite z-score [18] | composite z-score [19] | z-score [20]
NC(=O)NCC#Cc1ccc2c(c1)[C@]1(C(=O)N2)[C@H](C(=O)N2CCCCCCC2)[C@H]2C(=O)O[C@H](c3ccccc3)[C@H](c3ccccc3)N2[C@@H]1c1ccc(OCCO)cc1 | -0.946 | -0.397 (inactive) | 1.29 | 0.683 | 0.336 | 1.6 | 0.864 | 1.32 | 1.09 | 0.987 | -0.132 | 1.14 | 0.773 | 0.909 | 1.47 | 0.649 | -1.62 | 1.25 | 1.36 | -0.551 (inactive)
O=C1O[C@H](c2ccccc2)[C@H](c2ccccc2)N2[C@H]1[C@@H](C(=O)N1CCN(c3ncccn3)CC1)[C@]1(C(=O)Nc3ccccc31)[C@H]2c1ccc(OCCO)cc1 | 0.204 | -0.317 (inactive) | 0.183 | -0.0986 | 0.301 | 1.75 | 0.151 | 1.3 | 0.602 | 0.536 | 1.39 | 1.19 | 0.429 | -0.206 | 1.34 | 1.43 | -0.442 | 1.12 | 0.0522 | 0.546 (inactive)
CCOC(=O)C[C@H]1[C@H](OC(=O)Cc2ccc3c(c2)OCO3)[C@@H](NC(=O)c2ccc(-c3ccccc3)cc2)c2cc(OCCCO)ccc2N1C(=O)c1ccccc1 | 0.731 | 0.133 (inactive) | 0.0316 | -0.0649 | 0.364 | 0.341 | -0.202 | 0.792 | 0.379 | 0.645 | 0.18 | 1.06 | 0.356 | 0.672 | 0.526 | 0.685 | 2.42 | 0.419 | 0.507 | -1.16 (inactive)
COc1ccc(C(O)C2C=CC3C(=O)N(C)C(=O)C3N2Nc2ccccc2)cc1OCc1ccccc1 (stereo not given) | 0.878 | 0.0582 (inactive) | -0.0714 | -0.0128 | 0.754 | 1.67 | -0.142 | 1.28 | -0.0441 | 0.949 | 1.05 | 1.27 | 0.091 | 1.01 | 0.336 | -0.0667 | -0.295 | 0.0084 | 1.34 | -0.51 (inactive)
COc1ccccc1CN1C(=O)c2ccccc2[C@@H](C(=O)NCCN2CCOCC2)[C@@H]1c1ccc(CO)cc1 | 0.305 | -0.275 (inactive) | -0.0824 | -0.0548 | 0.769 | 1.29 | 1.08 | 0.287 | -0.159 | -0.15 | -0.355 | 0.789 | -0.444 | 0.234 | 0.912 | 1.26 | 0.708 | -0.0327 | 0.285 | 0.706 (inactive)
O=C(O)[C@H]1C[C@H]2C(=O)NCC(=O)N2[C@H]1c1ccc(O)cc1 | 0.346 | 0.289 (inactive) | 0.791 | -0.0761 | 0.688 | 0.921 | 0.0741 | 0.0505 | 1.26 | 0.482 | 2.65 | -0.722 | 0.0888 | -0.908 | 1.32 | 1.05 | 1.97 | 0.368 | -0.0842 | -1.54 (inactive)
COc1cccc(C(=O)O[C@H]2CC[C@]3(C)C4=C(CCC3C2(C)C)[C@]2(C)CC[C@H]([C@H](C)CCCC(C)C)[C@@]2(C)CC4)c1 (stereo not given in full) | 0.111 | -0.424 (inactive) | -0.0414 | -0.132 | 0.202 | 0.279 | -0.147 | 0.166 | 0.585 | 0.254 | 0.0291 | 0.386 | -0.404 | -0.133 | 0.649 | 0.281 | 0.434 | 0.24 | 0.258 | -0.843 (inactive)
CC(C)(C)OC(=O)CC[C@@]1(C(=O)O)N=C(c2ccc(OCCCO)cc2)O[C@@H]1c1ccccc1N=[N+]=[N-] | 0.933 | 0.0589 (inactive) | 0.39 | 0.0309 | 0.72 | 1.27 | 0.298 | 1.12 | -0.734 | 0.648 | 1.5 | 0.826 | 2.08 | 0.482 | 0.589 | -0.349 | -1.49 | -0.666 | 1.28 | -12.1 (active)
CN(C)C(=O)[C@]1(CCC(=O)OC(C)(C)C)N=C(c2ccc(OCCCO)cc2)O[C@@H]1c1ccccc1N=[N+]=[N-] | 0.934 | 0.155 (inactive) | 0.374 | -0.0985 | 0.719 | 3.15 | 0.964 | 1.31 | -0.516 | 0.858 | 0.128 | 1.3 | 0.383 | 0.996 | 1.25 | 0.347 | 0.752 | -0.037 | 1.15 | -7.84 (inactive)
O=C1OCCC=C[C@H]2OC34C=CCN(Cc5ccccc5)C(=O)[C@H]3N(CCCO)C(=O)[C@@H]4C12 (stereo not given in full) | 0.117 | -0.241 (inactive) | -0.275 | -0.164 | 0.897 | 0.0967 | -0.322 | -1.22 | -0.229 | -0.731 | 1.76 | -1.17 | -0.0769 | -0.887 | -0.145 | -0.349 | -0.778 | 0.181 | -0.194 | 0.0952 (inactive)
Cc1ccc(S[C@]2(C(=O)NCCN3CCOCC3)CC(=O)N(Cc3cc(C(F)(F)F)cc(C(F)(F)F)c3)[C@@H]2c2ccc(CO)cc2I)cc1 | 0.59 | -1.18 (inactive) | -0.214 | -0.164 | 0.661 | 0.373 | -0.0586 | 0.134 | -1.16 | -0.13 | -1.02 | -0.27 | 0.414 | -0.46 | 0.016 | -1.13 | 0.164 | -0.304 | 0.0101 | 1.31 (inactive)
